Assay results from PubChem BioAssay (NCATS).
“And” between values parts separate entries of the source, which are not always exact repeats. Identical values can stand only once. Inconclusive results are not listed. Entries that show only a call come without a potency. Values without a mark were called inactive. The source made the active and inactive calls. Unless noted, the call rests on the fitted dose curve; in most records, active means well fitted curve in the direction sought with a large enough effect; inconclusive means small, poorly fitted or top-dose-only effect, or another doubt; inactive means no such curve, though single readings can be large; an effect the other way counts as inactive or inconclusive.

Columns and labels:
[1] = target: Cellular tumor antigen p53 (Homo sapiens) (UniProt P04637); test: Primary qHTS for small molecule compounds that upregulate eGFP-tagged delta133p53alpha (in N-terminal) cells. (AID 2060322); settings: NCI-H358 eGFP-delta133p53alpha fluorescence, 24 h; activation: stronger effect = higher value;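 further: cells pre-induced with doxycycline then dosed without doxycycline; nearly all actives have a fitted effect of over 75% in size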
Chain of Cellular tumor antigen p53 (Homo sapiens) (P04637 whole entry, looked up): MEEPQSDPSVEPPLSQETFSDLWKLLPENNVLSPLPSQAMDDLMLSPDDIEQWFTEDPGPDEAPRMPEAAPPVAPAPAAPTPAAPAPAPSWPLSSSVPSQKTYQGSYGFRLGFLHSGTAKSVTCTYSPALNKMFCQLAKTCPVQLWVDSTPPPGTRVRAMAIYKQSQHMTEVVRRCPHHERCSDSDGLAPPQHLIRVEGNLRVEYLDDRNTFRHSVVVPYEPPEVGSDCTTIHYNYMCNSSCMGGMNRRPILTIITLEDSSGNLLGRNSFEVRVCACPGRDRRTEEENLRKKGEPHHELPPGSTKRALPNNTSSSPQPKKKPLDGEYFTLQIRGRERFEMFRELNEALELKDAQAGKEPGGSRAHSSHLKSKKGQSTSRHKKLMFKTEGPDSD
Method in brief: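 NCI-H358 cells pre-induced 24 h with 10 ng/ml doxycycline for eGFP-delta133p53alpha, plated dox-free and exposed 24 h at 37C to titrated compounds. Fixed, Hoechst-stained; gated GFP peak intensity by laser scanning cytometry, normalized to DMSO (0%) and 57.5 uM 5-azacytidine (100%).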

[2] = target: Cellular tumor antigen p53 (Homo sapiens) (UniProt P04637); test: Primary qHTS for small molecule compounds that upregulate eGFP-tagged delta133p53alpha (in C-terminal) cells. (AID 2060324); settings: NCI-H358 delta133p53alpha-eGFP (C-terminal tag), GFP fluorescence imaging, 24 h; series mostly up to 57.5 µM; further: potency means the concentration at half of the fitted maximal effect
Method in brief: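 Readout: filtered GFP peak intensity of gated cells (laser scanning cytometer), normalized plate-wise to intraplate controls, DMSO wells = 0% activity. Cells: NCI-H358 D133p53a-eGFP, dox 100 ng/ml 24 h beforehand, then compound 24 h, 37 °C.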

[3] = target: Aldehyde dehydrogenase, mitochondrial (Homo sapiens) (UniProt P05091); test: qHTS for Inhibitors of the Aldehyde Dehydrogenase Family (ALDH2) Validation screens (AID 2061302; active means well fitted inhibition curve with a large enough effect; title and protocol of this record describe different tests); settings: ALDH inhibition qHTS; series mostly up to 42.6 µM
[4] = target: Retinaldehyde dehydrogenase 3 (Homo sapiens) (UniProt P47895); test: qHTS for Inhibitors of the Aldehyde Dehydrogenase Family (ALDH1A3) Validation screen (AID 2061312); settings: ALDH1A3 enzyme inhibition qHTS validation, fluorescence; series mostly up to 84.7 µM; further: nearly all actives have a fitted effect of over 45% in size

| SMILES | activation [1] | Potency [2] | Potency [3] | Potency [4] |
| --- | --- | --- | --- | --- |
| CCc1ccc2c(-c3cccc(Cl)c3)nc(=O)n(CC)c2n1 | -40.5% | inactive | inactive | inactive |
| CCC(=O)N1CCN(C(=O)c2ccccc2)CC1 | -16% | inactive | inactive | inactive |
| NCCSSCCN | 43.3% | inactive | inactive | inactive |
| C=CC[C@H](N)C(=O)O | -35.4% | inactive | inactive | inactive |
| COc1ccccc1N1CCN(CCCCN2C(=O)c3ccccc3C2=O)CC1 | -14.4% | inactive | inactive | inactive |
| O=C(O)C1CCNCC1 | -2.71% | inactive | inactive | inactive |
| CNCCC(Oc1ccccc1C)c1ccccc1 (stereo not given) | -12.7% | inactive | inactive | inactive |
| O=c1[nH]c2cc([N+](=O)[O-])c([N+](=O)[O-])cc2[nH]c1=O | 41.5% | inactive | inactive | inactive |
| CCCc1c(-c2ccc(O)cc2)nn(-c2ccc(O)cc2)c1-c1ccc(O)cc1 | -36.4% | inactive | inactive | inactive |
| C#C[C@]1(O)CC[C@H]2[C@@H]3CCC4=Cc5oncc5CC4(C)[C@H]3CCC21C (stereo not given in full) | -35.6% | inactive | inactive | inactive |
| C[C@@H](CN1CCC(Cc2ccccc2)CC1)[C@@H](O)c1ccc(O)cc1 | -9.23% | inactive | inactive | inactive |
| Cn1ccnc1 | -23.6% | inactive | inactive | inactive |
| CCN(CC)CCNC(=O)c1ccc(NC(C)=O)cc1 | 18.6% and -9.2% | inactive | inactive | inactive |
| NS(=O)(=O)C#Cc1ccccc1 | 60.6% | 30.1 µM (active) | inactive | inactive |
| CC(C)(CO)Cc1cc(C(C)(C)C)c(O)c(C(C)(C)C)c1 | -20% | inactive | inactive | inactive |
| N[C@H](CO)C(=O)O | 9.85% | inactive | inactive | inactive |
| N#CC(C#N)=C(N)/C(C#N)=C/c1ccc(O)cc1 | -15.2% | inactive | inactive | inactive |
| COCCCC/C(=N\OCCN)c1ccc(C(F)(F)F)cc1 | -6.69% and 3.07% | inactive | inactive | inactive |
| C[N+](C)(C)CC=O | -21.7% | inactive | inactive | inactive |
| CCCCNC(=O)NS(=O)(=O)c1ccc(C)cc1 | -35.6% and -11.9% | inactive | inactive | inactive |
| O=C(O)CCC/C=C\C[C@@H]1[C@@H](/C=C/[C@H](O)C2Cc3ccccc3C2)[C@@H](F)C[C@@H]1O | -5.22% | inactive | inactive | inactive |
| CC[C@H]1OC(=O)[C@H](C)C(O[C@H]2C[C@@](C)(OC)[C@@H](O)[C@H](C)O2)[C@H](C)[C@@H](OC2O[C@H](C)C[C@H](N(C)C)[C@H]2O)[C@](C)(O)C[C@@H](C)CN(C)[C@H](C)[C@@H](O)[C@]1(C)O (stereo not given in full) | -28.2% | inactive | inactive | inactive |
| CN1CCN2c3ccccc3Cc3ccccc3C2C1 (stereo not given) | -35.4% | inactive | inactive | inactive |
| CCN(CC)CCNC(=O)c1cc(S(C)(=O)=O)ccc1OC | -10% and -17.5% | inactive | inactive | inactive |
| NC(=O)CC[C@H](N)C(=O)O | 18.7% | inactive | inactive | inactive |
